This is an account of results in PubChem BioAssay (EPA / NIEHS).

Calls of active or inactive are those of the source. How the source made its calls: active means hit-call score of the fitted dose curve at least 0.9, where 1 is the maximum; inactive means score below 0.9.

What all share (conditions): mRNA level, 48 h; actives raise or lower the signal
Read-out in assay [1]: Bcl-2 (BAD) gene, BAD (gene 572)
Description: LTEA_HepaRG_BAD: Life Technologies and Expression Analysis (LTEA) Assay for Bcl-2 (BAD) gene using HepaRG (AID 2283469). In a few lines:
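Activity values reflect up- or down-regulation of BAD mRNA in human HepaRG hepatic cells treated 48 h in serum-free medium, with eight-point half-log dosing capped at 100 uM and 0.5% DMSO vehicle.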

Read-out in assay [2]: Bcl-2 (BAX) gene, BAX (gene 581)
The experiment in a line: LTEA_HepaRG_BAX: Life Technologies and Expression Analysis (LTEA) Assay for Bcl-2 (BAX) gene using HepaRG (AID 2283470). In a few lines:
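Gene expression measured by Fluidigm qRT-PCR with three housekeeping genes for normalisation. HepaRG cells, plated 48 h beforehand, treated 48 h at up to 100 uM (8-point, half-log) in 0.5% DMSO. Bidirectional fitting versus DMSO.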

Read-out in assay [3]: adenosine kinase (ADK) gene, ADK (gene 132)
The experiment in a line: LTEA_HepaRG_ADK: Life Technologies and Expression Analysis (LTEA) Assay for adenosine kinase (ADK) gene using HepaRG (AID 2283471). In a few lines:
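Following 48 h exposure of HepaRG cells in 0.5% DMSO (top concentration 100 uM, duplicate wells), ADK mRNA induction or suppression was measured by qRT-PCR, normalised to ACTB/GAPDH/POLR2A, and fitted bidirectionally relative to vehicle.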

Read-out in assay [4]: Alpha-fetoprotein (AFP) gene, AFP (gene 174)
The experiment in a line: LTEA_HepaRG_AFP: Life Technologies and Expression Analysis (LTEA) Assay for Alpha-fetoprotein (AFP) gene using HepaRG (AID 2283472). In a few lines: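 AFP transcript measured by TaqMan qRT-PCR with three housekeeping genes for normalization, after 48 h chemical treatment of HepaRG cells (top 100 uM, half-log steps, 0.5% DMSO). Gain or loss fitted against vehicle.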

Read-out in assay [5]: BCL2L11 (gene 10018)
The experiment in a line: LTEA_HepaRG_BCL2L11: Life Technologies and Expression Analysis (LTEA) Assay for Bcl-2 (BCL2L11) gene using HepaRG (AID 2283473). In a few lines: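 Cells were plated, cultured 48 h, switched to serum-free induction medium, then dosed in duplicate for 48 h at eight half-log concentrations up to 100 uM. Lysates underwent RNA isolation and TaqMan qRT-PCR; gain or loss versus DMSO was fitted.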

Read-out in assay [6]: Apolipoprotein A-V (APOA5) gene, APOA5 (gene 116519)
The experiment in a line: LTEA_HepaRG_APOA5: Life Technologies and Expression Analysis (LTEA) Assay for Apolipoprotein A-V (APOA5) gene using HepaRG (AID 2283474). In a few lines:
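Human liver HepaRG cells are treated 48 h with test chemicals (100 uM top, half-log dilutions, 0.5% DMSO). APOA5 mRNA induction or loss is measured by qRT-PCR relative to vehicle.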

Read-out in assay [7]: Apoptosis regulator Bcl-2 (Homo sapiens) (UniProt P10415)
Description: LTEA_HepaRG_BCL2: Life Technologies and Expression Analysis (LTEA) Assay for Bcl-2 gene using HepaRG (AID 2283475). In a few lines: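 qRT-PCR of BCL2 transcript, normalized to three housekeeping genes (ACTB, GAPDH, POLR2A), after 48 h chemical exposure of HepaRG cells; concentrations top 100 uM with half-log dilutions, 0.5% DMSO vehicle, duplicates; changes up or down fitted relative to vehicle.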

Read-out in assay [8]: Bcl-2 (BID) gene, BID (gene 637)
The experiment in a line: LTEA_HepaRG_BID: Life Technologies and Expression Analysis (LTEA) Assay for Bcl-2 (BID) gene using HepaRG (AID 2283476). In a few lines:
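Duplicate 48 h treatments of HepaRG cells in serum-free induction medium spanned 100 uM downward in half-log steps, 0.5% DMSO. Transcript change quantified by qRT-PCR against three housekeeping genes, fitted up or down versus DMSO.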

Read-out in assay [9]: Caspase-3 (Homo sapiens) (UniProt P42574)
The experiment in a line: LTEA_HepaRG_CASP3: Life Technologies and Expression Analysis (LTEA) Assay for cysteine-aspartic acid protease (CASP3) using HepaRG (AID 2283477). In a few lines:
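In HepaRG liver cells dosed for 48 h at up to 100 uM (eight-point, duplicate), CASP3 expression changes are scored by qRT-PCR. Activity is fitted in both directions with 0.5% DMSO as baseline.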

Read-out in assay [10]: Cytochrome P450 (CYP24A1), CYP24A1 (gene 1591)
The experiment in a line: LTEA_HepaRG_CYP24A1: Life Technologies and Expression Analysis (LTEA) Assay for Cytochrome P450 (CYP24A1) using HepaRG (AID 2283478). In a few lines: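 Human liver HepaRG cultures receive each chemical for 48 h across an eight-point half-log series topping at 100 uM in 0.5% DMSO. Induction or suppression of CYP24A1 mRNA is scored relative to vehicle after housekeeping-gene normalization.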

Read-out in assay [11]: Cytochrome P450 (CYP1A2), CYP1A2 (gene 1544)
The experiment in a line: LTEA_HepaRG_CYP1A2: Life Technologies and Expression Analysis (LTEA) Assay for Cytochrome P450 (CYP1A2) using HepaRG (AID 2283479). In a few lines: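 Assesses CYP1A2 mRNA in human HepaRG liver cells after 48 h chemical exposure at up to 100 uM. Values come from qRT-PCR with bidirectional curve fitting relative to DMSO.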

Read-out in assay [12]: cysteine-aspartic acid protease (CASP8), CASP8 (gene 841)
Description: LTEA_HepaRG_CASP8: Life Technologies and Expression Analysis (LTEA) Assay for cysteine-aspartic acid protease (CASP8) using HepaRG (AID 2283480). In a few lines: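 Concentration-response in duplicate up to 100 uM (half-log steps, 0.5% DMSO) on differentiated HepaRG cultures for 48 h. Expression change of CASP8 mRNA is determined by TaqMan qRT-PCR with housekeeping-gene normalization.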

Read-out in assay [13]: Cytochrome P450 (CYP2B6), CYP2B6 (gene 1555)
Description: LTEA_HepaRG_CYP2B6: Life Technologies and Expression Analysis (LTEA) Assay for Cytochrome P450 (CYP2B6) using HepaRG (AID 2283481). In a few lines: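 Using 48 h treatment of HepaRG cells in serum-free induction medium, concentrations spanned half-log steps from 100 uM in 0.5% DMSO vehicle. CYP2B6 mRNA induction or loss is scored by qRT-PCR against DMSO.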

Read-out in assay [14]: Cytochrome P450 2C19 (Homo sapiens) (UniProt P33261)
Description: LTEA_HepaRG_CYP2C19: Life Technologies and Expression Analysis (LTEA) Assay for CYP2C19 using HepaRG (AID 2283482). In a few lines:
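Human HepaRG liver cells received test chemicals for 48 h (highest 100 uM, half-log dilutions in 0.5% DMSO). CYP2C19 mRNA induction or loss is read by multiplexed qRT-PCR and fitted in both directions versus vehicle.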

Read-out in assay [15]: CYP2C8 (gene 1558)
The experiment in a line: LTEA_HepaRG_CYP2C8: Life Technologies and Expression Analysis (LTEA) Assay for CYP2C8 using HepaRG (AID 2283483). In a few lines: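 This is a transcriptional endpoint in HepaRG cultures: 48 h exposure, highest concentration 100 uM. CYP2C8 mRNA is quantified by TaqMan qRT-PCR.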

Read-out in assay [16]: CYP2E1 (gene 1571)
The experiment in a line: LTEA_HepaRG_CYP2E1: Life Technologies and Expression Analysis (LTEA) Assay for CYP2E1 using HepaRG (AID 2283485). In a few lines:
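CYP2E1 transcript measured by Fluidigm qRT-PCR against three housekeeping genes in human HepaRG cells treated 48 h (top 100 uM, half-log steps, 0.5% DMSO vehicle). Gain or loss fitted relative to DMSO baseline.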

Read-out in assay [17]: CYP4A11 (gene 1579)
The experiment in a line: LTEA_HepaRG_CYP4A11: Life Technologies and Expression Analysis (LTEA) Assay for CYP4A11 using HepaRG (AID 2283486). In a few lines: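 Readout is CYP4A11 mRNA induction or suppression (qRT-PCR, ACTB/GAPDH/POLR2A normalization) in human HepaRG cells after 48 h chemical treatment, concentrations to 100 uM in 0.5% DMSO, fitted bidirectionally against vehicle.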

Read-out in assay [18]: Cytochrome P450 3A4 (Homo sapiens) (UniProt P08684)
Description: LTEA_HepaRG_CYP3A4: Life Technologies and Expression Analysis (LTEA) Assay for CYP3A4 using HepaRG (AID 2283487). In a few lines: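 In a human hepatic line (HepaRG), duplicate wells were treated 48 h with up to 100 uM chemical in half-log dilutions. Endpoint: CYP3A4 mRNA induction or loss relative to 0.5% DMSO vehicle, by qRT-PCR.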

Read-out in assay [19]: CYP2C9 (gene 1559)
The experiment in a line: LTEA_HepaRG_CYP2C9: Life Technologies and Expression Analysis (LTEA) Assay for CYP2C9 using HepaRG (AID 2283484). In a few lines:
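Eight-point concentration-response (highest 100 uM, half-log dilutions) in HepaRG cells for 48 h; CYP2C9 expression by qRT-PCR normalized to ACTB, GAPDH, POLR2A. Bidirectional fit, DMSO baseline.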

Apoptosis regulator Bcl-2 (Homo sapiens), sequence (P10415 whole entry, looked up): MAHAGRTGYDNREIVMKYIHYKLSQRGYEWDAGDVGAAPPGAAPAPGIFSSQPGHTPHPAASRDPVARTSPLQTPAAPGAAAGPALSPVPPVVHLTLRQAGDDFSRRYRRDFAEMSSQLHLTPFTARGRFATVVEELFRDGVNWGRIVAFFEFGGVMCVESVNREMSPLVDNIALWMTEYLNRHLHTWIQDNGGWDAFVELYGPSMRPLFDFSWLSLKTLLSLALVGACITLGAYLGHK
Cytochrome P450 3A4 (Homo sapiens), sequence (P08684 whole entry, looked up): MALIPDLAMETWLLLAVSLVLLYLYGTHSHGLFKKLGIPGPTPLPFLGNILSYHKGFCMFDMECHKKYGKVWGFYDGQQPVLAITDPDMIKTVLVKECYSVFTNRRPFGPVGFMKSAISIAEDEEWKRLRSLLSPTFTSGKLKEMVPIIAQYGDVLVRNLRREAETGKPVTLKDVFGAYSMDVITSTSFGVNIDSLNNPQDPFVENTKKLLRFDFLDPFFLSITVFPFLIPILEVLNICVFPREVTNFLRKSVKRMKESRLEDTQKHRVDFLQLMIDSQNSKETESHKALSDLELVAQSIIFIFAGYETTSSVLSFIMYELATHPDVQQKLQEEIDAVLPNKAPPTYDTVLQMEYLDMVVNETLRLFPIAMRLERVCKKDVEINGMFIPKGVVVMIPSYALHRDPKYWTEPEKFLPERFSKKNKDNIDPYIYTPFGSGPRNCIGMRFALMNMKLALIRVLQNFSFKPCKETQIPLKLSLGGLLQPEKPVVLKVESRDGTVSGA
Cytochrome P450 2C19 (Homo sapiens), sequence (P33261 whole entry, looked up): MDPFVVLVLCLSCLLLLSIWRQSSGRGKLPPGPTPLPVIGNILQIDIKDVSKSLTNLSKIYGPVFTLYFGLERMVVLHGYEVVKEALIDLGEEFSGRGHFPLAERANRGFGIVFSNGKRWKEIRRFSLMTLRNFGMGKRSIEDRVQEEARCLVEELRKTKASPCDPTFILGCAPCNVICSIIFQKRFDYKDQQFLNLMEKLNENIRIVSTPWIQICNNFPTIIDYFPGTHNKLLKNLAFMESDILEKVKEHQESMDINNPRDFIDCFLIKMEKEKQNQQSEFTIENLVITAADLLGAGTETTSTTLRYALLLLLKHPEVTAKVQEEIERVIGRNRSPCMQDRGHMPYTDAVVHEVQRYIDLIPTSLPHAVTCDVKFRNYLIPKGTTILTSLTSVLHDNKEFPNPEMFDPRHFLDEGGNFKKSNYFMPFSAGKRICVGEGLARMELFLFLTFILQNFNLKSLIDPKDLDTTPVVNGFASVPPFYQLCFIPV
Caspase-3 (Homo sapiens), sequence (P42574 whole entry, looked up): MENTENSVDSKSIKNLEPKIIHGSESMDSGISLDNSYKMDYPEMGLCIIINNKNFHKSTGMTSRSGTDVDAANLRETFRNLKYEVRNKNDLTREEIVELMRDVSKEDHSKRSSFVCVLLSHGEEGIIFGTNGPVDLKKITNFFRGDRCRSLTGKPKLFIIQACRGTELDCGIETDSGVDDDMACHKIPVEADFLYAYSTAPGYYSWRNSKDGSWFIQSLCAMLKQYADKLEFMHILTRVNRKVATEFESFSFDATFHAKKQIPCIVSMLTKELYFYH

On to `C[C@]12CC[C@@H]3c4ccc(O)cc4C[C@@H](CCCCCCCCCS(=O)CCCC(F)(F)C(F)(F)F)[C@H]3[C@@H]1CC[C@@H]2O` (stereo not given in full), for which the AC50 in [1] is 0.045 µM (active); in assay [4] it was 33.1 µM (active); in assay [5], 0.0755 µM (active); in assay [6] it was 50 µM (active); in [7], 0.0469 µM (active); in assay [8], 0.0682 µM (active). The AC50 in assay [13] was 29.9 µM (active); in assay [14] it was 26 µM (active); in assay [15], 32.6 µM (active); in assay [16], 20.2 µM (active); in [17], 30.9 µM (active); in [18] it was 31.1 µM (active). The outcome in assay [2], in assay [3], in assay [9], in [10], in assay [11] and in [12] was inactive.

Turning to `c1ccc2[nH]c(-c3cscn3)nc2c1`, the result in [1], in [2], in assay [3], in [4], in assay [5] and in [6] was inactive. Moreover, the result in assay [7], in assay [9], in assay [10], in assay [12] and in assay [15] was inactive. Also, the AC50 in assay [11] is 23.6 µM (active); in [13], 16.5 µM (active); in assay [14], 28.6 µM (active); in assay [16], 50 µM (active).

`CCCCOCCOCCOCc1cc2c(cc1CCC)OCO2`: the result in [1], in [2], in [3], in assay [5], in assay [6] and in assay [7] was inactive. Besides, the outcome in assay [9], in assay [10] and in [12] was inactive. In addition, the AC50 is 33.3 µM (active) in [4]; 16.5 µM (active) in [11]; 2.28 µM (active) in assay [13]; 5.73 µM (active) in assay [14]; 4.61 µM (active) in assay [15]; 3.39 µM (active) in [19]. Further, the AC50 in assay [16] was 14 µM (active).

On to `CCOC(=O)COc1cc(-n2ncc(C(F)(F)F)c(C)c2=O)c(F)cc1Cl`, for which the compound was called inactive in [1], in [2], in assay [3], in assay [4], in assay [5] and in assay [6]. For the same compound, the call in [7], in [8], in [9], in assay [10], in assay [11] and in assay [12] was inactive. Moreover, the outcome in assay [14], in assay [15] and in assay [16] was inactive. In addition, the AC50 in [13] and in [18] was 50 µM (active) throughout.

On to `CCCCOC(=O)[C@@H](C)Oc1ccc(Oc2ccc(C(F)(F)F)cn2)cc1`, for which the compound was called inactive in assay [1], in assay [2], in assay [3], in [4], in [5] and in assay [6]. Further, the outcome in assay [7], in assay [9], in assay [10], in assay [11], in assay [12] and in assay [13] was inactive. Further, the result in assay [14], in assay [15], in assay [19] and in assay [18] was inactive. For the same compound, the half-maximal activity concentration (AC50) in [16] is 17 µM (active).

Take `O=C(O)C1(C(=O)Nc2ccc(Cl)cc2Cl)CC1`: the outcome in assay [1], in assay [2], in [5], in [7], in assay [10] and in assay [11] was inactive. In addition, in assay [12], the result was inactive. The AC50 in assay [3] was 79.4 µM (active); in assay [4] it was 65.6 µM (active); in [6], 74.9 µM (active); in assay [9], 28.4 µM (active); in assay [13], 66.9 µM (active); in assay [14], 76.5 µM (active). For the same compound, the AC50 in assay [15] is 82.6 µM (active); in assay [19], 71.9 µM (active); in [16], 63.5 µM (active); in assay [18] it was 75.4 µM (active).

The term AC50 denotes the midpoint of the concentration-response curve, whichever way the signal moves.
